# Source: PubChem BioAssay AID1347426 (Functional Genomics Laboratory (NCATS/FGL), 2020)
# Screen size: about 31,000 sequences; about 1,400 (4.5%) were called active. Shown is part of a subset that was picked to be rich in actives. A number with no mark means an inactive call.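 The calls were made as follows: active = median seed-adjusted z-score above 1 or below -1; inactive = the rest.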
# Assay: Novel Modifiers of Survival Motor Neuron (SMN) Protein: Gene Identification via Genome-wide siRNA Screen;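 also: luminescence tracks full-length SMN protein made from the SMN2 reporter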
# Settings: HEK293T SMN2-luciferase reporter, siRNA knockdown, 72 h; actives lie on both sides
# Procedure, shortened: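 HEK293T cells stably expressing an SMN2 splicing/cDNA-luciferase reporter were reverse-transfected with a druggable-genome siRNA library and read by luminescence at 72 hours; hits defined by MAD score above 1.0 or below -1.0.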
row,Sequence,median seed-adjusted z-score
1,GCGACUCCUAGAGAACAAATT against LSG1,1.31 (active)
2,GCAAAACAGCGGCAGAACATT against ATP8B2,-0.268
3,GAGAAAAUCUAUAUCCGGATT against NR2C2,-0.498
4,GCCCAUAUUUCAUCGUGUATT against NPY,-0.0606
5,GGCGACAGAUGUGAAAGAATT against LDLR,-0.142
6,GUAGCUUGCUACUCCAGAATT against POLR2D,-3.79 (active)
7,GAUGAUUCAGGUAAAAUAATT against CETN3,-0.0815
8,CGAAGACACGUAGCCCUAATT against PUS3,0.584
9,GGAGGGACAAGAUCAACAATT against USF2,0.352
10,GGACUUUGAGGAAACGGAATT against BRD8,-0.133
11,GGAUACAUUAAGCUAAUAATT against PRMT3,0.00875
12,GCCUGUUUCAAGACACUGATT against CRNN,-0.0758
13,AGUGAACUCCGGUCCUGCATT against RAB11FIP3,0.0361
14,CCGCGAUCAUAGACCUAGATT against FOXO4,-0.0576
15,GCUUUGAGAUUUUCGAGGATT against MYO1B,0.903
16,CGCUCUCUUCACUUACGAATT against MYO10,0.8
17,AGAUUGUCCUCAACUUCAATT against NRP2,0.477
18,CGCAUUCUCCAGUCGCACATT against KRT81,-0.0955
19,CCAUUACAGAGGGAGUUCATT against NRBP1,-1.13 (active)
20,GAACUCCAGAGAUCAAUAATT against IL7R,0
21,GACUAGCUGCUGAUAAGAATT against CKAP5,-1.87 (active)
22,GCGCAGACGUGAUUGUCAATT against DAO,-0.00887

row,Sequence,median seed-adjusted z-score
1,GGCUUAAACUUAGAGUCAATT against MYLIP,0.652
2,GGAGAGAGCAGUUUCAACATT against HSPB8,0.207
3,GGGACUAUUCCAAAACCCATT against FLAD1,0.367
4,GCUACUCCCUGAUUCAGAATT against SLC2A7,-0.0337
5,AGCCCUCUUCUGACACUAATT against SERPINH1,0.186
6,CAAAGACUCUGGAAUGAAUTT against PRICKLE2,-1.12 (active)
7,GUAUUGCCUUUGUCAAGAATT against SNX19,0.67
8,GCAUCGUUUCUAUGAACUUTT against KCNB2,1.22 (active)
9,GGCUUAAAGACAUUGAACATT against KLHL1,0.067
10,GGAAAAUCAAUAUAUCACUTT against ADH6,-0.132
11,GGUCAACUCUCUACUGAUATT against ARHGAP29,-0.0483
12,CAGAGAACCUUCAAGUUAATT against ZNF239,-0.191
13,AGACUAAACUACUCUCGAATT against WDR46,-0.136
14,CGUGGAAGGUGAGUAAUAATT against ZBTB40,0.187
15,GGCUAUCAUCUACACCCGATT against UGCG,0.492
16,GGAUGUGCACUCUCAUUGATT against COPA,-0.807
17,GGCUGUCCUUAGUACCAGATT against CFTR,-1.23 (active)
18,GGACGACACGUUCUACCUGTT against ENDOG,-0.336
19,CGCGGAAACUUGUCCCUAUTT against SP2,-0.617
20,CCCAGACUCUAGAUAGACATT against SULT1C3,-0.731
21,GCUCUCAUAUCAUUCCAUUTT against PPIL5,0
22,GUAUGCGACUGGGAUCUUATT against HP,0

row,Sequence,median seed-adjusted z-score
1,GCUUCCAACUGCUUAUAUATT against TP53RK,0
2,GAAGCUGUGAGAUAGAGAATT against LCN8,0.112
3,CCCAGUUUCUAGUCUGCUATT against SHKBP1,0.345
4,GGUGGGUGGUAAGAGGGAATT against AQP2,-0.433
5,CUUCUACAGUGGUCACCUATT against VPS29,-0.408
6,GCACUUACGAUGACCGGCATT against TNFAIP1,0.0766
7,CCAUCCUGAUAAGAACCCATT against DNAJA1,-0.00548
8,GGAUGAAAAAUACCGGUGUTT against UGT8,0
9,GGAAAGUUUUUAAGGCGAATT against UHRF2,-0.0941
10,UGCUUAUGAUCAACAUUUATT against LSM3,-1.36 (active)
11,GCAUUGGAACGAUUCUAAATT against CTPS2,1.08 (active)
12,CACUUGAUGUUAUUCGUGUTT against MOAP1,0.0405
13,CGUCUGACUUCGCUAGCAATT against HOXD11,-0.185
14,GCCUCCUACUACUUCCGUUTT against SLC6A8,-0.0673
15,CGCAAGGACAGAAAACCAATT against ASMT,-0.322
16,GAUUCCCUGCAUCAACUAATT against SQLE,-1.14 (active)
17,GUUAUUCCCUGUUCUCGAATT against ALDH5A1,0.339
18,CCAACUCGGCAAAACCGUUTT against NDUFS3,-0.54
19,CAUCGGUGCCCAGAAGUCATT against SSBP4,0.254
20,AGAGCAACAUCAACAUUAUTT against TKTL1,-0.495
21,GUGUCAGAGUUUAUAUCAATT against PDE4D,0
22,CAAUGAUCCCGGGCAUUUATT against RPP21,-1.09 (active)

row,Sequence,median seed-adjusted z-score
1,CUCCUAUAAGAAAUCAAUATT against FLVCR1,0.197
2,CAAACGUAUUAGUUCAGCATT against KIF20B,0
3,GAUUACAACCUGUAUCGAATT against THOC1,-3.04 (active)
4,GAAGAGUGCUUGAAAUUUUTT against GFRA1,0.125
5,AGGAGCUUGUUGAUCCCUATT against SLC7A8,-0.134
6,CCUCUUACACUUUUCCGAATT against PECI,-0.0254
7,GGACUCCCAUCAGUUCCUATT against MFSD4,-1.89 (active)
8,CCACCCUAGUUAGACAUCATT against ZNF419,0.0405
9,CUGUUCCAGUUGUGGCUCUTT against KRTAP5-1,0
10,AAAUCCUUGGGUCAACAUUTT against NOX1,-0.221
11,CCAGAUAAAUCUAUAGCAATT against RCOR1,-1.13 (active)
12,GAAAUCAGCCUAUGGUUUATT against NME2,-0.0728
13,AGGAAGAAUUUAAUCCUGATT against CYP26A1,0.0569
14,GAACCACAAUGUUAACAAUTT against CYBRD1,0.623
15,GAGAUGAACGUGUAAAGAATT against CIR,-0.197
16,AAAGCGCAAUUGGUGGUAATT against DYNLT1,0.764
17,GAGACCUAACUGUACGUGATT against TSG101,1.48 (active)
18,GGCUCUUCAUGGACCUUCATT against GPR173,-0.147
19,ACGUGUUUGCUUCCACAAATT against NEURL2,1.39 (active)
20,GGAUAAACCUAUGCAUACATT against CCNF,-0.435
21,CAAUGAAGAUAUGUUUAGATT against WBP5,0.452
22,CCACUCUCAUCAAAUCCGATT against MLL2,-2.11 (active)

row,Sequence,median seed-adjusted z-score
1,CCAUCGUCAUGGAUCCAGATT against KDR,0.0728
2,GCUAUUAUCUAAGCACGAATT against ADAMTS20,1.44 (active)
3,GGCCGGUGUUUGACGACAATT against STK32C,-0.311
4,CCACAGAGGCUAUGCUAAATT against ACE,0.0874
5,GCAAAUCGCUAGCAUCAUUTT against MLL2,-2.11 (active)
6,ACAUAGCCGUGUCCAGGUATT against GLYCTK,0.0328
7,GAUGAUUACAUAUCAGAGATT against ZNF630,-0.533
8,CAUCUUGAAGUCUUAUUAATT against MYOCD,-0.121
9,GCAGGAGCUGUAUUUGAUGTT against NUDT6,0.281
10,CCAUCAUCCCUAAGCGAAUTT against REXO1,-0.748
11,CCUUCUUCUGGAUACCGAUTT against ABCA9,-0.139
12,GGCUAUCUGCUGAAGCGCATT against RASAL1,-0.089
13,GCUCAUUCCAGGUCAAUCATT against MLL3,-0.248
14,CAAGACUGCUGAUGAGUUUTT against HSD17B3,0.734
15,CACUAAGAGAAAAUCUGAATT against GALNT13,-0.0149
16,GGGUUUAUAUCGAACGCAATT against RNF144B,0.642
17,GCACCUACUUCAUCUAUAGTT against EDA,0.316
18,AACUCGCAGUGGUUCAAUUTT against TXNDC8,-0.281
19,GAAACUUGAUUGAUCUUUATT against MITF,-0.249
20,GGGUCAAGAUCGAGGAUAATT against MYOM3,-0.012
